± gives the standard deviation.
Key:
Details in all cases: modulator concentration 10 µM
[1] = tested on: RAW-Dual (murine macrophage reporter line); test: NF-kB reporter (SEAP) activity fold change vs agonist alone; higher = enhanced NF-kB activity
In short: (§1)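 RAW-Dual murine macrophage reporter cells were seeded at 50 000 per well in 384-well plates and pre-incubated 1 hour at 37 °C with compound pin-transferred to 10 μM final. After 1 hour, a PRR agonist was added and cells incubated overnight. Supernatant NF-κB (SEAP, QUANTI-Blue, 620 nm absorbance) and IRF (Lucia luciferase, QUANTI-Luc, luminescence) signals were divided by the mean agonist-only control on the same plate to give fold change. Two replicate plates were averaged, with errors by propagation.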

[2] = tested on: RAW-Dual (murine macrophage reporter line); test: IRF reporter (Lucia luciferase) activity fold change vs agonist alone; higher = enhanced IRF activity
In short: as §1

[3] = tested on: RAW-Dual (murine macrophage reporter line); test: viability score (confluency relative to resting cells, overnight) (fraction); higher = more viable, active = viable (0.7 or more)
In short: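 RAW-Dual macrophages in 384-well plates were incubated overnight with compound, final concentration 10 μM. Confluency images from IncuCyte were processed in IncuCyte software into two masks covering all imaged wells. The viability score is each well's confluency relative to resting cells, and a compound met the cutoff when both masks exceeded 70% of resting cells.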

[4] = agonist: CpG ODN 1826 0.5 ug/mL

Structure (SMILES) | NF-kB reporter [1, 4] | NF-kB reporter ([1]; agonist: LPS 0.1 ug/mL) | NF-kB reporter ([1]; agonist: MPLA […]) | IRF reporter ([2]; agonist: 3'3'-cGAMP 10 ug/mL) | IRF reporter ([2]; agonist: LPS 0.1 ug/mL) | IRF reporter ([2]; agonist: MPLA […]) | viability score [3]
CC(C)(C)C(=O)OCOP(=O)(COCCn1cnc2c(N)ncnc21)OCOC(=O)C(C)(C)C | 1.69 ± 0.25 | 1.36 ± 0.11 | 1.65 ± 0.1 | 1.81 ± 0.096 | 5.89 ± 0.5 | 3.2 ± 0.43 | 0.788 (active)
O=C(O)CCCCCN1C(=O)c2cccc3cccc(c23)C1=O | 0.97 ± 0.055 | 1.05 ± 0.094 | 0.948 ± 0.06 | 0.989 ± 0.05 | 1.35 ± 0.092 | 1.11 ± 0.1 | 1.01 (active)
N#CC1=C(NC(=S)NC(=O)c2ccccc2)c2ccccc2CC12CCCCC2 | 0.818 ± 0.096 | 0.577 ± 0.12 | 1.08 ± 0.085 | 1.76 ± 0.18 | 1.41 ± 0.098 | 1.73 ± 0.18 | 0.877 (active)
COc1cc(OC)c(NC(=O)C2CCCN(c3ccc(-c4ccc(C)c(C)c4)nn3)C2)cc1Cl (configuration not stated) | 1.04 ± 0.09 | 1.04 ± 0.081 | 0.93 ± 0.04 | 0.964 ± 0.052 | 1.09 ± 0.066 | 1 ± 0.15 | 1.01 (active)
CCOC(=O)c1c(C)nn(C2CCCCC2)c1N | 1.1 ± 0.1 | 1.02 ± 0.049 | 1.09 ± 0.099 | 0.954 ± 0.044 | 1.2 ± 0.075 | 1.37 ± 0.12 | 1.02 (active)
Cn1cnc2cc(NCc3ccc(Br)cc3)ccc21 | 0.882 ± 0.14 | 0.762 ± 0.076 | 0.984 ± 0.1 | 0.805 ± 0.045 | 1.06 ± 0.21 | 1.13 ± 0.25 | 0.984 (active)
CCOC(=O)C1=C(C)NC(C)=C(C(=O)OCC)C1c1ccc(F)cc1 | 0.796 ± 0.067 | 0.729 ± 0.059 | 1.8 ± 0.067 | 1.05 ± 0.037 | 0.987 ± 0.059 | 4.4 ± 0.55 | 0.244 (inactive)
S=C(NCCN1CCOCC1)Nc1ccc(Cl)cc1 | 1 ± 0.23 | 0.966 ± 0.1 | 0.886 ± 0.12 | 0.71 ± 0.019 | 1.22 ± 0.16 | 1.13 ± 0.12 | 0.986 (active)
COc1c(O)cc(O)cc1O | 1.03 ± 0.095 | 1.08 ± 0.057 | 1.1 ± 0.047 | 1.07 ± 0.069 | 0.985 ± 0.078 | 1.02 ± 0.17 | 0.996 (active)
CC(C)CN(CC(O)C(Cc1ccccc1)NC(=O)OC1COC2OCCC12)S(=O)(=O)c1ccc(N)cc1 (configuration not stated) [Prestw-1802] | 1.53 ± 0.34 | 1.52 ± 0.14 | 1.84 ± 0.15 | 0.872 ± 0.069 | 0.827 ± 0.22 | 0.953 ± 0.14 | 0.981 (active)
CC(=O)Oc1ccc2c(c1)c(C(C)=O)c(C)n2C | 0.859 ± 0.071 | 0.972 ± 0.1 | 0.963 ± 0.091 | 0.783 ± 0.028 | 1.13 ± 0.15 | 1.27 ± 0.25 | 1.02 (active)
CCC(=O)Nc1ccc(S(=O)(=O)N2CCC(Oc3ncnc(CC)c3F)C2)c(C)c1 (configuration not stated) | 1 ± 0.043 | 1.06 ± 0.087 | 1.2 ± 0.083 | 0.919 ± 0.055 | 1.24 ± 0.21 | 1.34 ± 0.4 | 0.992 (active)
O=C(CC1(Cc2ccc(I)cc2)C(=O)c2ccccc2C1=O)c1ccccc1 | 0.803 ± 0.073 | 0.876 ± 0.046 | 1.02 ± 0.091 | 0.953 ± 0.044 | 1.42 ± 0.12 | 1.59 ± 0.17 | 0.996 (active)
Cc1ccc(S(=O)(=O)n2c(C)nc3ccccc32)cc1 | 1.13 ± 0.22 | 1 ± 0.18 | 0.897 ± 0.089 | 0.969 ± 0.025 | 1.2 ± 0.13 | 1.27 ± 0.13 | 0.959 (active)
CC1(C)OC(=O)C(=Cc2ccc(I)o2)C(=O)O1 | 0.595 ± 0.069 | 1.01 ± 0.069 | 0.887 ± 0.17 | 0.589 ± 0.049 | 1.02 ± 0.18 | 0.877 ± 0.26 | 1.01 (active)
COc1ccc(OC)c(-c2csc(NC(=O)Cc3ccc(F)cc3)n2)c1 | 0.902 ± 0.097 | 0.944 ± 0.069 | 1.12 ± 0.1 | 1.1 ± 0.078 | 1.2 ± 0.18 | 1.38 ± 0.36 | 0.998 (active)
COCCNC(=O)C=Cc1ccccc1 | 1.12 ± 0.12 | 0.936 ± 0.085 | 1.05 ± 0.072 | 1.02 ± 0.15 | 0.98 ± 0.055 | 1.03 ± 0.074 | 0.991 (active)
CC12CCC(=O)C=C1C=CC1C2CCC2(C)C1CCC21CCC(=O)O1 (configuration not stated) | 0.781 ± 0.19 | 0.958 ± 0.084 | 0.93 ± 0.059 | 0.963 ± 0.034 | 1.1 ± 0.21 | 1.06 ± 0.12 | 1.01 (active)
CC(C)(C)c1ccc(=O)n(CC2CN(S(C)(=O)=O)C2)n1 | 0.983 ± 0.097 | 1.13 ± 0.095 | 0.918 ± 0.092 | 1.02 ± 0.058 | 1.15 ± 0.1 | 1.1 ± 0.34 | 1.01 (active)
Cc1ccc(S(=O)(=O)N2CCC2)cc1 | 1.03 ± 0.11 | 0.756 ± 0.097 | 1.07 ± 0.1 | 1.02 ± 0.047 | 1.37 ± 0.22 | 1.51 ± 0.39 | 1.02 (active)
Cl.Nc1ccn([C@@H]2O[C@H](CO)[C@@H](O)C2(F)F)c(=O)n1 | 1.3 ± 0.31 | 0.921 ± 0.05 | 1.29 ± 0.087 | 1.25 ± 0.063 | 1.51 ± 0.17 | 1.32 ± 0.21 | 0.173 (inactive)
CC(=O)N1CC(C(=O)Nc2cccc(Br)c2)C1 | 1.11 ± 0.063 | 1.05 ± 0.08 | 0.963 ± 0.031 | 0.932 ± 0.034 | 1.05 ± 0.062 | 0.971 ± 0.11 | 0.998 (active)
Cc1ccc(C)n1-c1ccc(C(=O)OCC(=O)c2ccc([N+](=O)[O-])cc2)cc1 | 0.888 ± 0.071 | 0.845 ± 0.054 | 1.31 ± 0.42 | 0.666 ± 0.044 | 1.1 ± 0.064 | 1.01 ± 0.14 | 0.976 (active)
Oc1ccccc1C=NNc1nc(-c2ccccc2)cc(-c2ccccc2)n1 | 0.769 ± 0.066 | 1.02 ± 0.088 | 1.03 ± 0.12 | 1.19 ± 0.12 | 1.16 ± 0.16 | 1.26 ± 0.2 | 0.987 (active)
COc1ccc(Br)cc1C(=O)Nc1cc(C(F)(F)F)cc(C(F)(F)F)c1 | 1.2 ± 0.11 | 0.99 ± 0.096 | 1.01 ± 0.044 | 0.982 ± 0.036 | 0.991 ± 0.07 | 1.05 ± 0.14 | 0.999 (active)
CC(=O)OC1(C(C)=O)CCC2C3CC(C)C4=CC(=O)CCC4(C)C3CCC21C (configuration not stated) | 1.65 ± 0.4 | 1.36 ± 0.11 | 1.29 ± 0.089 | 0.937 ± 0.045 | 1.1 ± 0.13 | 1.23 ± 0.14 | 0.984 (active)
